From PMC4666376, “Characterisation of aptamer–target interactions by branched selection and high-throughput sequencing of SELEX pools”

What follows are sequences tested against PAI-1 wild type, active (human, UniProt P05121 24-402) (assay: branched SELEX with high-throughput sequencing; PAI-1 immobilised on polyclonal anti-PAI-1 antibody; HBS (10 mM HEPES pH 7.4, 140 mM NaCl), 2 mM MgCl2, 2 mM CaCl2, 0.1% BSA; RNA pool 100 nM; PAI-1 captured on antibody-coated wells; 45 min; binding temperature not stated (PAI-1 capture at room temperature); high values mean tight binding). Conditions: protein: recombinant; tags: N-terminal His6; structured_RNA; 2'-F pyrimidines.
Sequence of PAI-1 wild type, active (P05121 24-402): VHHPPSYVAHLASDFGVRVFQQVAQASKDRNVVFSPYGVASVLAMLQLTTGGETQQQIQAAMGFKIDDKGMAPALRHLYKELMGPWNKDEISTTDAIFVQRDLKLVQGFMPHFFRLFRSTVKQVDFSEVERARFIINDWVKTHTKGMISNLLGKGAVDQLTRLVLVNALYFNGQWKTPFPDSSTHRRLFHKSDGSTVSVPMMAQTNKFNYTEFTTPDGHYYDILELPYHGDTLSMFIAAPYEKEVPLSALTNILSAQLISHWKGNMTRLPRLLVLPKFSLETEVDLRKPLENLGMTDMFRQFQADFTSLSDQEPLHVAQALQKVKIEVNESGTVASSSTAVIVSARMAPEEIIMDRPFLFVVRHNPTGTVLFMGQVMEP
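Note: Pool frequency after one selection round with this target divided by frequency before selection.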

Sequence | binding signal [enrichment factor]
GGGGCCACCAACGACAUUAUCGACCAUAACGUAGCGGGCUUUCCCGUGAUCAGGUUGAUAUAAAUAGUGCCCAUGGAUC | 0.91
GGGGCCACCAACGACAUUUGCGUAAGCAUCCUUCGAUGUACCACAUCGAGAUCGUUGAUAUAAAUAGUGCCCAUGGAUC | 1.04
GGGGCCACCAACGACAUUAAGUUCGUCCUCUUCCAAGAGAAGGGGUCUAUGCCGUUGAUAUAAAUAGUGCCCAUGGAUC | 5.35
GGGGCCACCAACGACAUUCGACCAGACGACAAGUCGUCGCACCGUAGAGUGUAGUUGAUAUAAAUAGUGCCCAUGGAUC | 0.15
GGGGCCACCAACGACAUUCGUGUUGUAUCUGUUAUACAGCAUGUUAUUUGUGCGUUGAUAUAAAUAGUGCCCAUGGAUC | 3.72
GGGGCCACCAACGACAUUAAGUUUCGUCCGGAUCGUGCAAUCCGGUCUAUGUGGUUGAUAUAAAUAGUGCCCAUGGAUC | 4.02
GGGGCCACCAACGACAUUGAUCACUAAGGUUAGACCGGAGUGCCGUAGAAUGCGUUGAUAUAAAUAGUGCCCAUGGAUC | 0.88
GGGGCCACCAACGACAUUUGCGUAAGCAACCUUGGUGUUAUAUUCACCAGAUCGUUGAUAUAAAUAGUGCCCAUGGAUC | 0.63
GGGGCCACCAACGACAUUACACUGUAGCGAGCCAGACUCGCGACCAAAUGCGUUGAUAUAAAUAGUGCCCAUGGAUC | 0.89
GGGGCCACCAACGACAUUGAACGUAAGGAGAGUGCGCUUACCGCACAAUGUUUGUUGAUAUAAAUAGUGCCCAUGGAUC | 0.43
GGGGCCACCAACGACAUUCAACGUGCACUGUAGCUGUACAAAGCGACCAACGUUGAUAUAAAUAGUGCCCAUGGAUC | 6.23
GGGGCCACCAACGACAUUACGUAGGUAGCAUUUAUAUGCUUGACCGAUCAAUCGUUGAUAUAAAUAGUGCCCAUGGAUC | 1.07
GGGGCCACCAACGACAUUACGUAGCAUGAUGAGUUUCUCGUCGGCGAUCAGUUGUUGAUAUAAAUAGUGCCCAUGGAUC | 0.98
GGGGCCACCAACGACAUUGAGCUACGGCUAAGCCGCUAUAGUCUUCAGGAAUCGUUGAUAUAAAUAGUGCCCAUGGAUC | 0.33
GGGGCCACCAACGACAUUGCCGUAGUGCAGGGUUGCUUGCAUGAUCAAUUGUUGUUGAUAUAAAUAGUGCCCAUGGAUC | 2.1
GGGGCCACCAACGACAUUACACUGUAGAGAAUACCCAAUUCUCGACUAGAUGCGUUGAUAUAAAUAGUGCCCAUGGAUC | 0.74
GGGGCCACCAACGACAUUCAACGACCAGUACGUGUGAGGGCGUACAUCAUGUAGUUGAUAUAAAUAGUGCCCAUGGAUC | 0.37
GGGGCCACCAACGACAUUGCACCUGUAGGCUAGGUCACUGGCUGACUGCAAUUGUUGAUAUAAAUAGUGCCCAUGGAUC | 0.47

Sequence | binding signal [enrichment factor]
GGGGCCACCAACGACAUUACGUAGUUGCCUAAUAAAGGUAGCGAUUUGGAUUCGUUGAUAUAAAUAGUGCCCAUGGAUC | 1.28
GGGGCCACCAACGACAUUCUGGCCGUAGGACAAUAGUCCGAUCCAGAUAUAGAGUUGAUAUAAAUAGUGCCCAUGGAUC | 0.54
GGGGCCACCAACGACAUUGAUCAACGAUCACCAUGAUACACAUGGAUCACGUAGUUGAUAUAAAUAGUGCCCAUGGAUC | 0.62
GGGGCCACCAACGACAUUCCGUCCGUGUUCAGUUAACACGCAUGUGUUUUGUGGUUGAUAUAAAUAGUGCCCAUGGAUC | 1.36
GGGGCCACCAACGACAUUGUCGUAGGCAAGUGUACGAAUCUUUGCUGACCAGUGUUGAUAUAAAUAGUGCCCAUGGAUC | 2.67
GGGGCCACCAACGACAUUUAAGUUCGUCUCACUGACUCUGCAGUGAGUCUAAUGUUGAUAUAAAUAGUGCCCAUGGAUC | 7.58
GGGGCCACCAACGACAUUCCGCUCAUGAUCUGUUAUCAUGAGUGCGUAGUACCGUUGAUAUAAAUAGUGCCCAUGGAUC | 1.08
GGGGCCACCAACGACAUUGUCGUAGGCAGAUAGAUUAUAUCCGCUGACCAGUGUUGAUAUAAAUAGUGCCCAUGGAUC | 2.25
GGGGCCACCAACGACAUUGACCCAUCUCGCGUUUCCGGGAUGACUAGUAGAAUGUUGAUAUAAAUAGUGCCCAUGGAUC | 0.56
GGGGCCACCAACGACAUUUCAUAACGUAGACUGUCUGAGUCGAUCAGAGUGUUGUUGAUAUAAAUAGUGCCCAUGGAUC | 1.68
GGGGCCACCAACGACAUUCUGGGCCGUAGGCGAUAUUAGCCGAUCCCAGAAGAGUUGAUAUAAAUAGUGCCCAUGGAUC | 1.43
GGGGCCACCAACGACAUUCAGGCCGUAGGAUGUUAUAUCCGAUCCUGAUCUUCGUUGAUAUAAAUAGUGCCCAUGGAUC | 1.4
GGGGCCACCAACGACAUUUUGAUCAACACAACGUAGGUCUAUGCGACCGAUAGUUGAUAUAAAUAGUGCCCAUGGAUC | 2.02
GGGGCCACCAACGACAUUGCCGUAGUUUCUCGAUUCCCAGAGAGACGAUCGAUGUUGAUAUAAAUAGUGCCCAUGGAUC | 4.28
GGGGCCACCAACGACAUUGAUGAUCACUGUUUCGCGCAGUGCCGUAUAUCGAUGUUGAUAUAAAUAGUGCCCAUGGAUC | 4.36
GGGGCCACCAACGACAUUGUGACCCACCAUUAUAUGGUGACUAGUAGCGUGUUGUUGAUAUAAAUAGUGCCCAUGGAUC | 0.17
GGGGCCACCAACGACAUUGCCGUAGGCGAUAAUACAUCGCUGAUCAUUUGUACGUUGAUAUAAAUAGUGCCCAUGGAUC | 2.34
GGGGCCACCAACGACAUUUCGACUUGUAGACGAUAUUCGUCGACUCGAAGAGCGUUGAUAUAAAUAGUGCCCAUGGAUC | 0.51
